In PubChem BioAssay (Tox21):
Values without a mark were called inactive. Records with an inconclusive call do not appear. Entries that show only a call come without a potency. Calls of active or inactive are those of the source. Unless noted, calls come from the whole dose curve; as a rule, active = well fitted curve in the direction sought with a large enough effect in the repeat runs; inconclusive = weak or mixed curves; inactive = no such curve, though single readings can be large; an effect the other way counts as inactive or inconclusive.

Experiments:
[1] = qHTS assay to identify small molecule agonists of the hypoxia (HIF-1) signaling pathway - cell viability counter screen (AID 1224844; calls by dose curve; note: nearly all actives have a fitted effect of over 50% in size)
How it was run: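 Viability counter screen: HRE-bla ME-180 cells plated 5 hrs before compound addition, treated 17 hrs at 37C and 5% CO2, then CellTiter-Glo added after the FRET reporter read; luminescence after 30 min.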

[2] = qHTS assay to identify small molecule agonists of H2AX (AID 1224845; active = well fitted activation curve with a large enough effect in the signal ratio in the repeat runs, not every such curve was filed as active; the % refers to the signal ratio)
How it was run: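 Wild-type CHO-K1 cells plated overnight, then exposed 3 hr at 37C to compounds at 15 concentrations (0.76% DMSO). Lysed, then HTRF anti-pH2AX(S139)-cryptate/anti-H2AX-d2 detection after 24 hr at room temperature; emissions 665 and 620 nm.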

[3] = qHTS assay to identify small molecule agonists of the hypoxia (HIF-1) signaling pathway (AID 1224846; active = well fitted activation curve with a large enough effect in the signal ratio in the repeat runs, not every such curve was filed as active; the % refers to the signal ratio)
How it was run: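 Agonist mode reporter screen. ME-180 cells stably expressing bla under HRE control received test compounds in DMSO for 17 hrs (37C, 5% CO2), and beta-lactamase activity was then detected with the CCF4-AM FRET substrate.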

[4] = qHTS assay to identify small molecule agonists of H2AX - cell viability counter screen (AID 1224847; calls by dose curve; note: top concentration of the series differs between compounds; nearly all actives have a fitted effect of over 30% in size)
How it was run: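 Wild-type CHO-K1 cells (10% FBS medium) were plated overnight at 37C, exposed to compounds at 15 concentrations for 3 hr at 37C (0.76% DMSO final), and viability was read as CellTiter-Glo luminescence after 30 min at room temperature.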

[5] = qHTS RealTime-Glo MT Cell Viability Assay in HepG2 cells - 24 hour (AID 1224867); note: nearly all actives have a fitted effect of over 50% in size
How it was run: (§1)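 Viability was tracked continuously by NanoLuc luminescence from prosubstrate reduced by living HepG2 cells, at successive time points over 40 h of compound exposure. Cells with reagent were preincubated 5 h at 37 °C before compound addition.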

[6] = qHTS RealTime-Glo MT Cell Viability Assay in HEK293 cells - 32 hour (AID 1224868); note: top concentration of the series differs between compounds; nearly all actives have a fitted effect of over 50% in size
How it was run: (§2)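 Viability tracked continuously by luminescence as live cells reduce a prosubstrate for NanoLuc; HEK293 cells preincubated 5 h, compound-treated at 37 C, and read at 0, 8, 16, 24, 32 and 40 h.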

[7] = A CellTox Green Cytotoxicity Assay to monitor cytotoxicity in HEK293 cells - 0 hour (AID 1224869); note: nearly all actives have a fitted effect of over 50% in size
How it was run: (§3)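 Dead-cell fluorescence measured kinetically: asymmetric cyanine dye, HEK293, 600 cells/well, 5 h settle, 23 nL cpd/DMSO, 37 C, reads 0–40 h every 8 h.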

[8] = qHTS RealTime-Glo MT Cell Viability Assay in HepG2 cells - 40 hour (AID 1224870); note: nearly all actives have a fitted effect of over 50% in size
How it was run: (§4)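 HepG2 cells mixed with RealTime-Glo MT reagents (NanoLuc plus cell-permeant prosubstrate) were seeded at 600 cells/well, incubated 5 h at 37 C/5% CO2, then pinned with compounds in DMSO; nonlytic luminescence tracked viability during 40 h treatment.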

[9] = A CellTox Green Cytotoxicity Assay to monitor cytotoxicity in HEK293 cells - 40 hour (AID 1224871); note: nearly all actives have a fitted effect of over 45% in size
How it was run: as §3

[10] = qHTS RealTime-Glo MT Cell Viability Assay in HepG2 cells - 8 hour (AID 1224873); note: nearly all actives have a fitted effect of over 55% in size
How it was run: as §4

[11] = qHTS RealTime-Glo MT Cell Viability Assay in HEK293 cells - 40 hour (AID 1224874); details: RealTime-Glo luminescence; max response: stronger effect = lower value; note: nearly all actives have a fitted effect of over 50% in size
How it was run: (§5)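 600 HEK293 cells per well, dispensed already mixed with RealTime-Glo MT reagents. Compound dosing came 5 h later. The same wells were read for luminescence at 0, 8, 16, 24, 32 and 40 h of exposure at 37 C.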

[12] = A CellTox Green Cytotoxicity Assay to monitor cytotoxicity in HEK293 cells - 24 hour (AID 1224875); note: series mostly up to about 77 µM; nearly all actives have a fitted effect of over 45% in size
How it was run: as §3

[13] = A CellTox Green Cytotoxicity Assay to monitor cytotoxicity in HepG2 cells - 16 hour (AID 1224876); note: nearly all actives have a fitted effect of over 45% in size
How it was run: (§6)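 First, HepG2 cells (600/well) mixed with reagent were plated; second, after 5 h at 37 C they received compounds via pintool; third, fluorescence was measured at 0 h through 40 h at 8 h intervals.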

[14] = qHTS RealTime-Glo MT Cell Viability Assay in HepG2 cells - 32 hour (AID 1224877); note: nearly all actives have a fitted effect of over 55% in size
How it was run: as §1

[15] = A CellTox Green Cytotoxicity Assay to monitor cytotoxicity in HepG2 cells - 24 hour (AID 1224878); note: nearly all actives have a fitted effect of over 45% in size
How it was run: as §6

[16] = A CellTox Green Cytotoxicity Assay to monitor cytotoxicity in HepG2 cells - 40 hour (AID 1224879); note: nearly all actives have a fitted effect of over 40% in size; note: potency is the fitted concentration of half-maximal effect
How it was run: as §6

[17] = qHTS RealTime-Glo MT Cell Viability Assay in HEK293 cells - 0 hour (AID 1224880)
How it was run: as §5

[18] = qHTS RealTime-Glo MT Cell Viability Assay in HEK293 cells - 16 hour (AID 1224872)
How it was run: as §2

SMILES	Potency [1]	Potency [2]	outcome [3]	Potency [4]	Potency [5]	Potency [6]	Potency [7]	Potency [8]	Potency [9]	outcome [10]	max response [11] [%]	Potency [12]	Potency [13]	Potency [14]	Potency [15]	Potency [16]	outcome [17]	Potency [18]
CC1(O)CSC(C)(O)CS1 (stereo not given)	inactive	inactive	inactive	inactive	inactive	inactive	inactive	inactive	inactive	inactive	5.86	inactive	inactive	inactive	inactive	inactive	inactive	–
CCOC(=O)[C@H](CCc1ccccc1)N[C@@H](C)C(=O)N1Cc2cc(OC)c(OC)cc2C[C@H]1C(=O)O	inactive	inactive	inactive	inactive	inactive	inactive	–	inactive	inactive	inactive	3.96	inactive	inactive	inactive	inactive	inactive	inactive	inactive
CN(CC1(C)CCCO1)S(=O)(=O)c1ccc(Cl)c(S(N)(=O)=O)c1 (stereo not given)	inactive	inactive	inactive	inactive	inactive	inactive	inactive	inactive	inactive	inactive	2.08	inactive	–	inactive	inactive	inactive	inactive	inactive
CCCS(=O)c1ccc2nc(NC(=O)OC)[nH]c2c1 (stereo not given)	inactive	inactive	inactive	inactive	inactive	–	–	inactive	inactive	inactive	–	inactive	inactive	–	inactive	12 µM (active)	–	inactive
NCCCN1CCN(CCCN)CC1	inactive	inactive	inactive	inactive	inactive	inactive	inactive	inactive	inactive	inactive	6.33	inactive	inactive	inactive	–	–	inactive	inactive
CCOc1ccc(NS(=O)(=O)c2ccc(N)cc2)nn1	inactive	inactive	inactive	inactive	inactive	–	inactive	inactive	inactive	inactive	–	inactive	inactive	inactive	inactive	–	inactive	–
O=Cc1ccc(F)c(Br)c1	inactive	inactive	inactive	inactive	inactive	inactive	inactive	inactive	inactive	inactive	3.83	inactive	–	–	inactive	inactive	inactive	inactive
